Reference: PubChem BioAssay AID1259389 (Center for Chemical Genomics, University of Michigan, 2018)
Screen size: about 100,000 compounds; about 620 (0.62%) were called active. Rule for the calls: active = z-score of 3 or more in at least 2 runs; inactive = the rest. The list comes from a sample in which actives are over-represented; it also holds similar structures and randomly drawn compounds.

Assay: TAR RNA-Tat peptide displacers, HIV-1, primary screen, biochemical, FRET, FAM/TAMRA-labeled Tat (AID 1259389)
Settings: HIV-1 TAR RNA, Tat peptide displacement FRET; active compounds read high

Question: Which z-score does the source give for Cc1nn2c3cc(N4CCNCC4)ccc3nc2c2ccccc12 here?
Answer: The z-score was 3.84 (active).

Question: With O=C(O)C1CSC(c2cccnc2)N1 (stereo not given) as the compound, how does the z-score read?
Answer: Its z-score is 3.48 (active).

Question: For CCC1c2cccn2-c2ccccc2CN1C(=O)Nc1ccc(F)c(Cl)c1 (stereo not given), which z-score is on record?
Answer: The z-score was 1.12 (inactive).

Question: With CCC(CC)n1[nH]c(=O)c2c1NC(=O)CSC2c1ccc(Br)cc1 (stereo not given) as the compound, how does the z-score read?
Answer: Its z-score is 0.25 (inactive).

Question: With CC(C)(C)[C@]1(O)C[C@@H]2OC(=O)C[C@@]23C(=O)O[C@@H]2OC(=O)[C@H](O)[C@]213 as the compound, how does the z-score read?
Answer: The z-score was 2.75 (inactive).

Question: For C=CCOc1ccc(C2SCC(=O)Nc3n[nH]c(C)c32)cc1 (stereo not given), which z-score is on record?
Answer: Its z-score is 1.1 (inactive).

Question: Which z-score does the source give for CC(=O)N[C@H]1CN2CC[C@H](O)[C@@H]2[C@@H](O)[C@@H]1O here?
Answer: The z-score was 0.34 (inactive).

Question: Which z-score does the source give for c1ccc2sc(N3CCNCC3)nc2c1 here?
Answer: Its z-score is -0.36 (inactive).

Question: For CN1CC=C(c2noc(CCC(=O)Nc3ccc(Cl)cn3)n2)CC1, which z-score is on record?
Answer: Its z-score is 1.39 (inactive).

Question: Which z-score does the source give for C#CCOc1ccc(C2SCC(=O)Nc3n[nH]c(C)c32)cc1OC (stereo not given) here?
Answer: The z-score was 1.62 (inactive).
